Several values for one entry are separate records, joined by “and”; a condition that tells them apart may be missing. Equal entries are not always repeated. Records with an inconclusive call do not appear. Activity calls are given as the source filed them. How the source made its calls: active means hit-call score of the fitted dose curve at least 0.9, where 1 is the maximum; inconclusive means response in the unintended direction; inactive means score below 0.9.
What follows are compounds tested against rat CYP2D2, Cyp2d26 (gene 25053) (UniProt P10634) (assay: NVS_ADME_rCYP2D2: NovaScreen (NVS) CYP450-related Enzyme Activity (ADME) Assay for rat CYP2D2 (AID 2283124)).
Sequence of rat CYP2D2, Cyp2d26 (gene 25053) (P10634 whole entry, looked up): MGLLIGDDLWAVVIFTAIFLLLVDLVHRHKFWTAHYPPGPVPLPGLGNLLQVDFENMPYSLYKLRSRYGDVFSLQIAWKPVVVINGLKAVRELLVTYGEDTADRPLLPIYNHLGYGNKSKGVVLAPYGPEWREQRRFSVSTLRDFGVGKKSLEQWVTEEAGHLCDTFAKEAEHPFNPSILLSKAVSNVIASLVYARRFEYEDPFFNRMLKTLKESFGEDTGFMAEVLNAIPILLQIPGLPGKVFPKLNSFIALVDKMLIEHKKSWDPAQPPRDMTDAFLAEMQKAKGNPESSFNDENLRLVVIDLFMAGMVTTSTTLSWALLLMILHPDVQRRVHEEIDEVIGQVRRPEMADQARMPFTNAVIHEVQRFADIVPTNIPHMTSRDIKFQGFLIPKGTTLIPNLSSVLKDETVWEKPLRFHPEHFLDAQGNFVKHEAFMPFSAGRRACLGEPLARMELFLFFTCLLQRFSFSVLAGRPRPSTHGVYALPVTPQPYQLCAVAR
Protocol: NVS_ADME_rCYP2D2 is a biochemical, single-readout assay that uses extracted gene-proteins in a cell-free assay. Measurements were taken 0.75 hour after chemical dosing in a 96-well plate.NVS_ADME_rCYP2D2 is one of one assay component(s) measured or calculated from the NVS_ADME_rCYP2D2 assay. It is designed to make measurements of enzyme activity, a form of enzyme reporter, as detected with fluorescence intensity signals by Fluorescence technology.Data from the assay component NVS_ADME_rCYP2D2 was analyzed into 1 assay endpoint. This assay endpoint, NVS_ADME_rCYP2D2, was analyzed in the positive analysis fitting direction relative to Acetonitrile as the negative control and baseline of activity. Using a type of enzyme reporter, loss-of-signal activity can be used to understand changes in the enzymatic activity as they relate to the gene Cyp2d2. Furthermore, this assay endpoint can be referred to as a primary readout, because this assay has produced multiple assay endpoints where this one serves a enzymatic activity function. To generalize the intended target to other relatable targets, this assay endpoint is annotated to the cyp intended target family, where the subfamily is xenobiotic metabolism.
Binding assays used specific radioligands (tritiated, iodinated) with non-radioactive competitive displacement ligands in agonist or antagonist protocols (as indicated) and various reference compounds and inhibitors to titrate specific binding to receptors and transporters. Most enzyme assays (CYPs, kinases, phosphatases, proteases, HDACs) used recombinant protein and specific substrates (fluorescence mostly, some colorimetric and radioactive) and inhibitors, followed by a biochemical separation of substrate and product. All assays for the biochemical HTS were initially run in duplicate at a single concentration (10 uM for CYP450 assays and 25 uM for all others). Assay-chemical combinations meeting a pre-defined threshold (e.g., 30% inhibition and other criteria defined below) were then run in singleton concentration-response format with maximum concentration of 20 uM for CYPs and 50 uM for all others. Each assay was run with positive and negative controls, and concurrent controls on every plate. The follow-up (secondary) screen tested active chemical-pairs in concentration series, as well as a few additional assays not tested in the primary screen, some selected negative inactives, and several cases re-run in the concentration series for confirmatory purposes.

Row | Structure (SMILES) | AC50 | outcome
1 | CCCN(CC)CC1COC2(CCC(C(C)(C)C)CC2)O1 (centres undefined) | 6.05 µM (active) and 2.09 µM (active) | 
2 | CCCCC(C#N)(Cn1cncn1)c1ccc(Cl)cc1 (centres undefined) | 6.44 µM (active) | 
3 | CCN(CC)C(=O)C(C)Oc1cccc2ccccc12 (centres undefined) | 6.02 µM (active) | 
4 | COP(=S)(OC)SCn1nnc2ccccc2c1=O | 7.04 µM (active) | 
5 | CC(C)(C)C(=O)C(Oc1ccc(Cl)cc1)n1cncn1 (centres undefined) | 5.33 µM (active) and 5.52 µM (active) | 
6 | CCCCOCN(C(=O)CCl)c1c(CC)cccc1CC | 3.35 µM (active) | 
7 | CCNC(=O)NC(=O)C(C#N)=NOC |  | inactive
8 | COP(=S)(OC)Oc1ccc([N+](=O)[O-])c(C)c1 | 5.28 µM (active) | 
9 | CC1(C)CCC(=Cc2ccc(Cl)cc2)C1(O)Cn1cncn1 (centres undefined) |  | inactive
10 | Cn1c(-c2ccccc2)cc(-c2ccccc2)[n+]1C | 5.35 µM (active) | 
11 | CCNP(=S)(OC)O/C(C)=C/C(=O)OC(C)C (centres undefined) | 5.41 µM (active) | 
12 | CCOP(=S)(OCC)Oc1nc(Cl)n(C(C)C)n1 | 5.76 µM (active) | 
13 | CCCCC(O)(Cn1cncn1)c1ccc(Cl)cc1Cl (centres undefined) | 4.09 µM (active) | 
14 | CCOc1cc(C(C)(C)C)ccc1C1COC(c2c(F)cccc2F)=N1 (centres undefined) | 0.55 µM (active) | 
